These results are taken from PubChem BioAssay (NCATS).

Results filed as inconclusive are left out. The source made the active and inactive calls. Calls follow the shape of the dose curve; as a rule, active = well fitted cell-killing curve with a large enough effect; inconclusive = small, poorly fitted or top-dose-only effect, or effect the other way; inactive = no such curve, though single readings can be large or run the other way.

The nature of assay [1]: Quantitative High-Throughput drug screen in 47 multiple myeloma cell lines against the NCATS MIPE library collection: OPM2_DSMZ cell viability assay (AID 1919872). Also: nearly all actives have a fitted effect of over 30% in size. The method in brief:
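Primary qHTS used for cherry-picking: cells at 500/well, library compounds for 48 h (37C, 5% CO2), luminescent ATP assay.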

A short description of assay [2]: Quantitative High-Throughput drug screen in 47 multiple myeloma cell lines against the NCATS MIPE library collection: RPMI8226_ATCC cell viability assay (AID 1919871). Also: nearly all actives have a fitted effect of over 30% in size. The method in brief:
(§1)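 Myeloma cells (500/well) treated with MIPE 4.0 compounds for 48 h at 37 °C, 5% CO2. Viability read as ATP via CellTiter-Glo luminescence after 5 min at RT; DMSO-only wells = 100%, media-only = 0% viability.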

Assay [3] in a line: Quantitative High-Throughput drug screen in 47 multiple myeloma cell lines against the NCATS MIPE library collection: KMS11_JCRBsus cell viability assay (AID 1919873). Also: nearly all actives have a fitted effect of over 50% in size. An outline of the steps:
as §1

Assay [4] is described as follows: Quantitative High-Throughput drug screen in 47 multiple myeloma cell lines against the NCATS MIPE library collection: KMS28BM_JCRB cell viability assay (AID 1919874). Also: nearly all actives have a fitted effect of over 35% in size. An outline of the steps: as §1
Potency is read from the fitted curve at half-maximal effect.

With `Cc1cc2c(F)c(Oc3ncnn4cc(OC[C@@H](C)O)c(C)c34)ccc2[nH]1`, in assay [1], the Potency is 23.5 µM (active).

Turning to `CC1(C)CNc2cc(NC(=O)c3cccnc3NCc3ccncc3)ccc21`, the Potency was 18.7 µM (active) in assay [2] and 20.9 µM (active) in assay [3]. Moreover, the Potency result in assay [4] is “inactive”.

Consider `NC(=O)c1ccc(-c2nc(-c3ccc4c(c3)OCO4)c(-c3ccccn3)[nH]2)cc1`, for which the Potency entry in assay [3] and in assay [4] was “inactive” each time.

Consider `Cc1cnc(Nc2ccc(OCCN3CCCC3)cc2)nc1Nc1cccc(S(=O)(=O)NC(C)(C)C)c1`, for which the Potency result in assay [1] is “inactive”. In addition, the Potency in assay [4] was 0.935 µM (active).

Consider `CN(C)C(=O)c1ccc(S(=O)(=O)c2ccc(NC(=O)[C@@](C)(O)C(F)(F)F)c(Cl)c2)cc1`, for which the Potency result in assay [2], in assay [1] and in assay [4] was “inactive” in each case.

For the compound `CC(C)(N)C(=O)N[C@H](COCc1ccccc1)C(=O)N1CCC2(CC1)CN(S(C)(=O)=O)c1ccccc12`, the Potency entry in assay [1] was “inactive”.
